# Data taken from PMC9911399, “Two distinct binding modes provide the RNA-binding protein RbFox with extraordinary sequence specificity”.
# Residue numbers refer to the chain shown, from its start. Over roughly 16,000 sequences, “ka relative to ugcaugu” has its median near 0.096; the highest 2% begin near 0.35. This excerpt belongs to a sample that is enriched for the highest values.
# B1: CGCCCUU (DNA:RNA)
# RNA: GGGAGACCGGAAUUCAGAUUGUCCCGCCCUUUUAAAUCCCGUCGUAGCCACCA
# DNA 1: CAATCTGAATTCCGGTCTCCC
# DNA 2: TGGTGGCTACGACGGGATT
# B2: UCGUUAU (DNA:RNA)
# RNA: B1 RNA with C25U, G26C, C27G, C28U, C29U, U30A
# DNA 1: CAATCTGAATTCCGGTCTCCC
# DNA 2: TGGTGGCTACGACGGGATT
# B3: UGUAUUC (DNA:RNA)
# RNA: B1 RNA with C25U, C27U, C28A, C29U, U31C
# DNA 1: CAATCTGAATTCCGGTCTCCC
# DNA 2: TGGTGGCTACGACGGGATT
# B4: CGUAAUG (DNA:RNA)
# RNA: B1 RNA with C27U, C28A, C29A, U31G
# DNA 1: CAATCTGAATTCCGGTCTCCC
# DNA 2: TGGTGGCTACGACGGGATT
# B5: UGUAUGC (DNA:RNA)
# RNA: B1 RNA with C25U, C27U, C28A, C29U, U30G, U31C
# DNA 1: CAATCTGAATTCCGGTCTCCC
# DNA 2: TGGTGGCTACGACGGGATT
# B6: UGUGUGG (DNA:RNA)
# RNA: B1 RNA with C25U, C27U, C28G, C29U, U30G, U31G
# DNA 1: CAATCTGAATTCCGGTCTCCC
# DNA 2: TGGTGGCTACGACGGGATT
# B7: UGUUAAA (DNA:RNA)
# RNA: B1 RNA with C25U, C27U, C28U, C29A, U30A, U31A
# DNA 1: CAATCTGAATTCCGGTCTCCC
# DNA 2: TGGTGGCTACGACGGGATT
# B8: UGUAGGG (DNA:RNA)
# RNA: B1 RNA with C25U, C27U, C28A, C29G, U30G, U31G
# DNA 1: CAATCTGAATTCCGGTCTCCC
# DNA 2: TGGTGGCTACGACGGGATT
# B9: UGUAUGG (DNA:RNA)
# RNA: B1 RNA with C25U, C27U, C28A, C29U, U30G, U31G
# DNA 1: CAATCTGAATTCCGGTCTCCC
# DNA 2: TGGTGGCTACGACGGGATT
# B10: UGUCGUA (DNA:RNA)
# RNA: B1 RNA with C25U, C27U, C29G, U31A
# DNA 1: CAATCTGAATTCCGGTCTCCC
# DNA 2: TGGTGGCTACGACGGGATT
# B11: UGUAAUC (DNA:RNA)
# RNA: B1 RNA with C25U, C27U, C28A, C29A, U31C
# DNA 1: CAATCTGAATTCCGGTCTCCC
# DNA 2: TGGTGGCTACGACGGGATT
# B12: UGUAAUG (DNA:RNA)
# RNA: B1 RNA with C25U, C27U, C28A, C29A, U31G
# DNA 1: CAATCTGAATTCCGGTCTCCC
# DNA 2: TGGTGGCTACGACGGGATT
# B13: UGUAUGA (DNA:RNA)
# RNA: B1 RNA with C25U, C27U, C28A, C29U, U30G, U31A
# DNA 1: CAATCTGAATTCCGGTCTCCC
# DNA 2: TGGTGGCTACGACGGGATT
# B14: UGUAGGC (DNA:RNA)
# RNA: B1 RNA with C25U, C27U, C28A, C29G, U30G, U31C
# DNA 1: CAATCTGAATTCCGGTCTCCC
# DNA 2: TGGTGGCTACGACGGGATT
# B15: UGCUAAU (DNA:RNA)
# RNA: B1 RNA with C25U, C28U, C29A, U30A
# DNA 1: CAATCTGAATTCCGGTCTCCC
# DNA 2: TGGTGGCTACGACGGGATT
# B16: AGCGUUA (DNA:RNA)
# RNA: B1 RNA with C25A, C28G, C29U, U31A
# DNA 1: CAATCTGAATTCCGGTCTCCC
# DNA 2: TGGTGGCTACGACGGGATT
# B17: GUGCUCG (DNA:RNA)
# RNA: B1 RNA with C25G, G26U, C27G, C29U, U30C, U31G
# DNA 1: CAATCTGAATTCCGGTCTCCC
# DNA 2: TGGTGGCTACGACGGGATT
# B18: CUUACCA (DNA:RNA)
# RNA: B1 RNA with G26U, C27U, C28A, U30C, U31A
# DNA 1: CAATCTGAATTCCGGTCTCCC
# DNA 2: TGGTGGCTACGACGGGATT
# B19: GAGUGUA (DNA:RNA)
# RNA: B1 RNA with C25G, G26A, C27G, C28U, C29G, U31A
# DNA 1: CAATCTGAATTCCGGTCTCCC
# DNA 2: TGGTGGCTACGACGGGATT
# B20: CAGCCAU (DNA:RNA)
# RNA: B1 RNA with G26A, C27G, U30A
# DNA 1: CAATCTGAATTCCGGTCTCCC
# DNA 2: TGGTGGCTACGACGGGATT
# B21: UGUAUUG (DNA:RNA)
# RNA: B1 RNA with C25U, C27U, C28A, C29U, U31G
# DNA 1: CAATCTGAATTCCGGTCTCCC
# DNA 2: TGGTGGCTACGACGGGATT
# B22: UGUAUCG (DNA:RNA)
# RNA: B1 RNA with C25U, C27U, C28A, C29U, U30C, U31G
# DNA 1: CAATCTGAATTCCGGTCTCCC
# DNA 2: TGGTGGCTACGACGGGATT
# B23: UGUAUUA (DNA:RNA)
# RNA: B1 RNA with C25U, C27U, C28A, C29U, U31A
# DNA 1: CAATCTGAATTCCGGTCTCCC
# DNA 2: TGGTGGCTACGACGGGATT
# B24: UGUUGUA (DNA:RNA)
# RNA: B1 RNA with C25U, C27U, C28U, C29G, U31A
# DNA 1: CAATCTGAATTCCGGTCTCCC
# DNA 2: TGGTGGCTACGACGGGATT
# B25: UGUCCCG (DNA:RNA)
# RNA: B1 RNA with C25U, C27U, U30C, U31G
# DNA 1: CAATCTGAATTCCGGTCTCCC
# DNA 2: TGGTGGCTACGACGGGATT
# B26: UGUAUCC (DNA:RNA)
# RNA: B1 RNA with C25U, C27U, C28A, C29U, U30C, U31C
# DNA 1: CAATCTGAATTCCGGTCTCCC
# DNA 2: TGGTGGCTACGACGGGATT
# B27: GCUAGGC (DNA:RNA)
# RNA: GGGAGACCGGAAUUCAGAUUGUCCGCUAGGCUUAAAUCCCGUCGUAGCCACCA
# DNA 1: CAATCTGAATTCCGGTCTCCC
# DNA 2: TGGTGGCTACGACGGGATT
# B28: UGCACAU (DNA:RNA)
# RNA: B1 RNA with C25U, C28A, U30A
# DNA 1: CAATCTGAATTCCGGTCTCCC
# DNA 2: TGGTGGCTACGACGGGATT
# B29: GACAGGU (DNA:RNA)
# RNA: B27 RNA with C26A, U27C, C31U
# DNA 1: CAATCTGAATTCCGGTCTCCC
# DNA 2: TGGTGGCTACGACGGGATT
# B30: AGUUAAU (DNA:RNA)
# RNA: B1 RNA with C25A, C27U, C28U, C29A, U30A
# DNA 1: CAATCTGAATTCCGGTCTCCC
# DNA 2: TGGTGGCTACGACGGGATT
# B31: UUGGGAA (DNA:RNA)
# RNA: B27 RNA with G25U, C26U, U27G, A28G, G30A, C31A
# DNA 1: CAATCTGAATTCCGGTCTCCC
# DNA 2: TGGTGGCTACGACGGGATT
# B32: UCGUGUC (DNA:RNA)
# RNA: B27 RNA with G25U, U27G, A28U, G30U
# DNA 1: CAATCTGAATTCCGGTCTCCC
# DNA 2: TGGTGGCTACGACGGGATT
# B33: UCGCGUC (DNA:RNA)
# RNA: B27 RNA with G25U, U27G, A28C, G30U
# DNA 1: CAATCTGAATTCCGGTCTCCC
# DNA 2: TGGTGGCTACGACGGGATT
# B34: UUGUGUG (DNA:RNA)
# RNA: B1 RNA with C25U, G26U, C27G, C28U, C29G, U31G
# DNA 1: CAATCTGAATTCCGGTCTCCC
# DNA 2: TGGTGGCTACGACGGGATT
# B35: UUGUCCC (DNA:RNA)
# RNA: B1 RNA with C25U, G26U, C27G, C28U, U30C, U31C
# DNA 1: CAATCTGAATTCCGGTCTCCC
# DNA 2: TGGTGGCTACGACGGGATT
# B36: CCUUGUC (DNA:RNA)
# RNA: B27 RNA with G25C, A28U, G30U
# DNA 1: CAATCTGAATTCCGGTCTCCC
# DNA 2: TGGTGGCTACGACGGGATT
# B37: UUGGGUG (DNA:RNA)
# RNA: B1 RNA with C25U, G26U, C27G, C28G, C29G, U31G
# DNA 1: CAATCTGAATTCCGGTCTCCC
# DNA 2: TGGTGGCTACGACGGGATT
# B38: CUUGUCC (DNA:RNA)
# RNA: B27 RNA with G25C, C26U, A28G, G29U, G30C
# DNA 1: CAATCTGAATTCCGGTCTCCC
# DNA 2: TGGTGGCTACGACGGGATT
# B39: UUGUGUC (DNA:RNA)
# RNA: B27 RNA with G25U, C26U, U27G, A28U, G30U
# DNA 1: CAATCTGAATTCCGGTCTCCC
# DNA 2: TGGTGGCTACGACGGGATT
# B40: UUGGGGG (DNA:RNA)
# RNA: B27 RNA with G25U, C26U, U27G, A28G, C31G
# DNA 1: CAATCTGAATTCCGGTCTCCC
# DNA 2: TGGTGGCTACGACGGGATT
# B41: UCGCGUG (DNA:RNA)
# RNA: B1 RNA with C25U, G26C, C27G, C29G, U31G
# DNA 1: CAATCTGAATTCCGGTCTCCC
# DNA 2: TGGTGGCTACGACGGGATT
# B42: GUGUGUC (DNA:RNA)
# RNA: B27 RNA with C26U, U27G, A28U, G30U
# DNA 1: CAATCTGAATTCCGGTCTCCC
# DNA 2: TGGTGGCTACGACGGGATT
# Molecular target: T1, RBFOX1 RRM RbFoxmut (Fox-RRM*) (Homo sapiens, UniProt Q9NWB1 109-208, R118D;E147R;N151S;E152T)
# T1 sequence: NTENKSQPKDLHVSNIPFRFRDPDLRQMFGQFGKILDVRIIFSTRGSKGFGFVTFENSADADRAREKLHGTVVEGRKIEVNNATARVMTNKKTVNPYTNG
# Assay: EMSA; HiTS-Eq, 1 nM pool, 10 min; buffer printed only for the single-RNA assays: 10 mM Tris pH 7.5, 150 mM NaCl, 3.4 mM EDTA, 0.001% NP-40, 30 C
# Conditions: tags: His6 N-terminal (pET28a); label: 5' 32P
# How it was run: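 Purified wild-type or mutant RbFox RRM at increasing concentrations was equilibrated with 1 nM of 5′-radiolabelled RNA carrying 7 randomized nucleotides for 10 min in 50 µL. Unbound RNA was separated by 8% native PAGE and sequenced. Relative association constants came from read-count changes of each RNA species compared with the control reaction, normalised to the cognate motif.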
row,Binder,binding signal
1,B1,0.0724 KA relative to UGCAUGU
2,B2,0.11 KA relative to UGCAUGU
3,B3,0.207 KA relative to UGCAUGU
4,B4,0.157 KA relative to UGCAUGU
5,B5,0.684 KA relative to UGCAUGU
6,B6,0.173 KA relative to UGCAUGU
7,B7,0.11 KA relative to UGCAUGU
8,B8,0.0751 KA relative to UGCAUGU
9,B9,0.394 KA relative to UGCAUGU
10,B10,0.13 KA relative to UGCAUGU
11,B11,0.157 KA relative to UGCAUGU
12,B12,0.381 KA relative to UGCAUGU
13,B13,0.44 KA relative to UGCAUGU
14,B14,0.115 KA relative to UGCAUGU
15,B15,0.0977 KA relative to UGCAUGU
16,B16,0.113 KA relative to UGCAUGU
17,B17,0.226 KA relative to UGCAUGU
18,B18,0.0834 KA relative to UGCAUGU
19,B19,0.258 KA relative to UGCAUGU
20,B20,0.0919 KA relative to UGCAUGU
21,B21,0.691 KA relative to UGCAUGU

row,Binder,binding signal
1,B22,0.648 KA relative to UGCAUGU
2,B23,0.175 KA relative to UGCAUGU
3,B24,0.307 KA relative to UGCAUGU
4,B25,0.096 KA relative to UGCAUGU
5,B26,0.15 KA relative to UGCAUGU
6,B27,0.0891 KA relative to UGCAUGU
7,B28,0.0893 KA relative to UGCAUGU
8,B29,0.0716 KA relative to UGCAUGU
9,B30,0.0918 KA relative to UGCAUGU
10,B31,0.14 KA relative to UGCAUGU
11,B32,0.359 KA relative to UGCAUGU
12,B33,0.145 KA relative to UGCAUGU
13,B34,0.491 KA relative to UGCAUGU
14,B35,0.0731 KA relative to UGCAUGU
15,B36,0.226 KA relative to UGCAUGU
16,B37,0.373 KA relative to UGCAUGU
17,B38,0.107 KA relative to UGCAUGU
18,B39,0.357 KA relative to UGCAUGU
19,B40,0.0724 KA relative to UGCAUGU
20,B41,0.153 KA relative to UGCAUGU
21,B42,0.329 KA relative to UGCAUGU
